Data on 38 compounds can be found in PubChem BioAssay (NCI).

About 83,000 compounds went through this panel and 20% of them were active in at least one assay; those are over-represented in the sample as a whole.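 Step 1: grow cells in 96-well plates. Step 2: add test compound at a single concentration. Step 3: incubate 48 h. Step 4: record percent growth.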 Active and inactive are the calls of the source. Rule for the calls: active = growth percent below 10; inactive = the rest.

In one assay the test system is SK-MEL-28 melanoma. The assay can be described thus: NCI-60 one-dose screen, 48 h (100 = growth as untreated, 0 = no growth, -100 = all killed). Particulars: 10 µM unless noted.
Consider `CCN(CC)CCCCCCNc1cc(OC)cc2cccnc12`, for which the growth was -11.8% (active).

As for `COc1ccccc1Nc1cc(O)c2c(=O)cc(-c3ccccc3)oc2c1`, the growth is 56.5% (inactive).

For `COc1ccc(C(O)c2cc3c(N)c(C(=O)Nc4ccc(Cl)cc4)sc3nc2C)cc1` (stereo unspecified), the growth is 59.6% (inactive).

Turning to `COc1cc(NCC(O)CN(CC(C)C)CC(C)C)c2nc(C)ccc2c1` (stereo unspecified), the growth is 100% (inactive).

As for `CCCCCCCCCCN=C(N)N=C(N)N`, the growth is 63.3% (inactive).

As to `COc1ccc(C(O)c2cc3c(N)c(C(=O)Nc4cccc(Br)c4C)sc3nc2C)cc1` (stereo unspecified), the growth is 64.7% (inactive).

With `CCCCCCCCCCCCCCCCCCOc1ccccc1N`, the growth is 96.9% (inactive).

In the case of `CC(=O)O[C@H]1CC[C@@]2(C)[C@@H](CC[C@@H]3[C@@H]2CC[C@@]2(C)[C@H]3CC[C@]2(O)C(C)=O)C1`, the growth was 103% (inactive).

Regarding `CCC1(CC)NC(=O)c2c(c3ccc(Cl)c(Cl)c3n2C)C1C#N` (stereo unspecified), the growth is 123% (inactive).

In the case of `COc1ccc(C2CC(c3cccc(Nc4ccncc4)c3)=NN2c2cc(Cl)cc(Cl)c2)cc1` (stereo unspecified), the growth was -49.3% (active).

With `CC(=O)Nc1ccc(S(=O)(=O)NC2CCCCC2)cc1`, the growth is 98.3% (inactive).

`Clc1ccc(N2N=C(c3cccc(Nc4ccncc4)c3)CC2c2ccccc2)cc1` (stereo unspecified): the growth is 90.4% (inactive).

As to `CN1C2CCC1CN(c1cnc(C(=O)Nc3cc(F)cc4cccnc34)cn1)C2`, the growth was 57.8% (inactive).

For the compound `C=Cc1cc[n+](CCCCCCCCCCCC)cc1`, the growth is 111% (inactive).

As for `CCCCCCCCCCCCCCCC(=O)OC[C@@]1(O)C[C@@]23CC[C@@H]4C(C)(C)[C@H](O)CC[C@@]4(C)[C@@H]2CC[C@H]1C3`, the growth was 110% (inactive).

`O=C(CN1CCOCC1)Nc1ccc2ncnc(Nc3ccc(OCc4cccc(F)c4)c(Cl)c3)c2c1`: the growth was 77% (inactive).

Regarding `Clc1cc(Cl)cc(N2N=C(c3cccc(Nc4ccncc4)c3)CC2c2ccccc2)c1` (stereo unspecified), the growth is 11% (inactive).

As to `C[C@]12CCc3nc(Nc4cccc(O)c4)sc3C1=CC[C@@H]1[C@@H]2CC[C@]2(C)/C(=N\NC(N)=S)CC[C@@H]12`, the growth is 9.46% (active).

On to `Cc1c2c(cc[n+]1Cc1ccccc1)c1ccc(OCc3ccccc3)cc1n2Cc1ccccc1`, for which the growth is -56.5% (active).

Take `O=C(O)CNC(=O)CN1C(=O)c2ccccc2C1=O`: the growth was 103% (inactive).

Turning to `O=C(Nc1nc2ccc(C(=O)N3CCN(c4ccc(Cl)c(Cl)c4)CC3)cc2s1)c1ccc(NCCc2ccccc2)c([N+](=O)[O-])c1`, the growth was 105% (inactive).

As for `COc1ccccc1-c1c(-c2ccc(Cl)cc2)c2cc3c(cc2[nH]c1=O)OCCO3`, the growth was 90.4% (inactive).

`O=S(=O)(NCCNc1nccc(-c2c(-c3ccc(F)c(O)c3)nc3occn23)n1)c1ccccc1`: the growth is 27.3% (inactive).

For `Clc1cc(Cl)cc(N2N=C(c3cccc(Nc4ccncc4)c3)CC2c2ccc(Br)cc2)c1` (stereo unspecified), the growth is -21.8% (active).

`Cn1c(COC(=O)NCCn2ccnc2)nc2c(N3CCOCC3)nc(-c3ccccc3)nc21`: the growth is -98.8% (active).

For `Cc1c2c(cc[n+]1Cc1ccc(F)cc1)c1ccc(OCc3cccc(F)c3)cc1n2Cc1cccc(F)c1`, the growth is -91% (active).

With `CCCOc1nc(SCCC)nc2c1cnn2-c1ccccc1`, the growth was 122% (inactive).

As to `Cc1ccc(/C=C/C(=O)c2ccc(N)cc2)c(C)c1`, the growth is 105% (inactive).

As for `Cc1cc(C)c(C=O)c(C)c1`, the growth was 110% (inactive).

Take `COc1ccc(-c2c(-c3ccccc3)noc2N)cc1OC`: the growth was 112% (inactive).

With `O=C1c2cccnc2C(=O)c2nc3cc(N4CCN(C5CC5)CC4)ccc3nc21`, the growth is -76.9% (active).

In the case of `c1ccc(N2N=C(c3cccc(Nc4ccncc4)c3)CC2c2ccc3c(c2)OCO3)cc1` (stereo unspecified), the growth was -52.7% (active).

`COc1cc(NCC(C)(O)CN(CC(C)C)CC(C)C)c2nc(C)ccc2c1` (stereo unspecified): the growth was 99.3% (inactive).

Consider `C[C@@H]1CN(Cc2ccc(/C=C/c3n[nH]c4ccc5nc(-c6cn[nH]c6C(F)(F)F)c6c(c5c34)CCCC6)cc2)C[C@H](C)O1`, for which the growth is 40.6% (inactive).

Turning to `CC1(C)CCCN1CCCN1c2ccccc2Sc2ccc(Cl)cc21`, the growth is 72% (inactive).

Turning to `CC1CCN(C(=O)OCc2nc3nc(Cl)nc(N4CCOCC4)c3[nH]2)CC1`, the growth was -86.4% (active).

Consider `CC1(C)CN(c2cnc(C(=O)Nc3cc(F)cc4cccnc34)cn2)CCN1`, for which the growth is 80.2% (inactive).

In the case of `Cn1c(COC(=O)NCCN2CCOCC2)nc2c(N3CCOCC3)nc(-c3ccccc3)nc21`, the growth is -97.6% (active).

The next assay deals with SK-MEL-2 melanoma. The assay is described as above. Particulars: 10 µM unless noted.
In the case of `CCN(CC)CCCCCCNc1cc(OC)cc2cccnc12`, the growth was 114% (inactive).

`COc1ccccc1Nc1cc(O)c2c(=O)cc(-c3ccccc3)oc2c1`: the growth is 13.7% (inactive).

With `COc1ccc(C(O)c2cc3c(N)c(C(=O)Nc4ccc(Cl)cc4)sc3nc2C)cc1` (stereo unspecified), the growth is 37.1% (inactive).

Take `COc1cc(NCC(O)CN(CC(C)C)CC(C)C)c2nc(C)ccc2c1` (stereo unspecified): the growth is 99% (inactive).

Consider `CCCCCCCCCCN=C(N)N=C(N)N`, for which the growth is 75.8% (inactive).

`COc1ccc(C(O)c2cc3c(N)c(C(=O)Nc4cccc(Br)c4C)sc3nc2C)cc1` (stereo unspecified): the growth was 9.35% (active).

Turning to `CCCCCCCCCCCCCCCCCCOc1ccccc1N`, the growth was 86.3% (inactive).

For `CC(=O)O[C@H]1CC[C@@]2(C)[C@@H](CC[C@@H]3[C@@H]2CC[C@@]2(C)[C@H]3CC[C@]2(O)C(C)=O)C1`, the growth was 117% (inactive).

For `CCC1(CC)NC(=O)c2c(c3ccc(Cl)c(Cl)c3n2C)C1C#N` (stereo unspecified), the growth is 115% (inactive).

In the case of `COc1ccc(C2CC(c3cccc(Nc4ccncc4)c3)=NN2c2cc(Cl)cc(Cl)c2)cc1` (stereo unspecified), the growth was 91.1% (inactive).

As for `CC(=O)Nc1ccc(S(=O)(=O)NC2CCCCC2)cc1`, the growth was 108% (inactive).

As for `Clc1ccc(N2N=C(c3cccc(Nc4ccncc4)c3)CC2c2ccccc2)cc1` (stereo unspecified), the growth was 107% (inactive).

Regarding `CN1C2CCC1CN(c1cnc(C(=O)Nc3cc(F)cc4cccnc34)cn1)C2`, the growth was 109% (inactive).

With `C=Cc1cc[n+](CCCCCCCCCCCC)cc1`, the growth was 150% (inactive).

`CCCCCCCCCCCCCCCC(=O)OC[C@@]1(O)C[C@@]23CC[C@@H]4C(C)(C)[C@H](O)CC[C@@]4(C)[C@@H]2CC[C@H]1C3`: the growth was 104% (inactive).

In the case of `O=C(CN1CCOCC1)Nc1ccc2ncnc(Nc3ccc(OCc4cccc(F)c4)c(Cl)c3)c2c1`, the growth was 88.1% (inactive).

Take `Clc1cc(Cl)cc(N2N=C(c3cccc(Nc4ccncc4)c3)CC2c2ccccc2)c1` (stereo unspecified): the growth was 97.1% (inactive).

Turning to `C[C@]12CCc3nc(Nc4cccc(O)c4)sc3C1=CC[C@@H]1[C@@H]2CC[C@]2(C)/C(=N\NC(N)=S)CC[C@@H]12`, the growth is 40.8% (inactive).

Take `Cc1c2c(cc[n+]1Cc1ccccc1)c1ccc(OCc3ccccc3)cc1n2Cc1ccccc1`: the growth is -36% (active).

With `O=C(O)CNC(=O)CN1C(=O)c2ccccc2C1=O`, the growth is 114% (inactive).

In the case of `O=C(Nc1nc2ccc(C(=O)N3CCN(c4ccc(Cl)c(Cl)c4)CC3)cc2s1)c1ccc(NCCc2ccccc2)c([N+](=O)[O-])c1`, the growth was 104% (inactive).

For the compound `COc1ccccc1-c1c(-c2ccc(Cl)cc2)c2cc3c(cc2[nH]c1=O)OCCO3`, the growth is 80.5% (inactive).

Regarding `O=S(=O)(NCCNc1nccc(-c2c(-c3ccc(F)c(O)c3)nc3occn23)n1)c1ccccc1`, the growth is 17% (inactive).

For `Clc1cc(Cl)cc(N2N=C(c3cccc(Nc4ccncc4)c3)CC2c2ccc(Br)cc2)c1` (stereo unspecified), the growth is 99.2% (inactive).

Consider `Cn1c(COC(=O)NCCn2ccnc2)nc2c(N3CCOCC3)nc(-c3ccccc3)nc21`, for which the growth is -69.6% (active).

`Cc1c2c(cc[n+]1Cc1ccc(F)cc1)c1ccc(OCc3cccc(F)c3)cc1n2Cc1cccc(F)c1`: the growth was -81.3% (active).

Consider `CCCOc1nc(SCCC)nc2c1cnn2-c1ccccc1`, for which the growth is 86.8% (inactive).

Regarding `Cc1ccc(/C=C/C(=O)c2ccc(N)cc2)c(C)c1`, the growth was 99% (inactive).

As for `Cc1cc(C)c(C=O)c(C)c1`, the growth is 106% (inactive).

Regarding `COc1ccc(-c2c(-c3ccccc3)noc2N)cc1OC`, the growth is 98.5% (inactive).

Turning to `O=C1c2cccnc2C(=O)c2nc3cc(N4CCN(C5CC5)CC4)ccc3nc21`, the growth is -16.3% (active).

`c1ccc(N2N=C(c3cccc(Nc4ccncc4)c3)CC2c2ccc3c(c2)OCO3)cc1` (stereo unspecified): the growth is 39% (inactive).

As for `COc1cc(NCC(C)(O)CN(CC(C)C)CC(C)C)c2nc(C)ccc2c1` (stereo unspecified), the growth is 96.8% (inactive).

With `C[C@@H]1CN(Cc2ccc(/C=C/c3n[nH]c4ccc5nc(-c6cn[nH]c6C(F)(F)F)c6c(c5c34)CCCC6)cc2)C[C@H](C)O1`, the growth is 57.6% (inactive).

`CC1(C)CCCN1CCCN1c2ccccc2Sc2ccc(Cl)cc21`: the growth was 117% (inactive).

As to `CC1CCN(C(=O)OCc2nc3nc(Cl)nc(N4CCOCC4)c3[nH]2)CC1`, the growth was -92% (active).

Turning to `CC1(C)CN(c2cnc(C(=O)Nc3cc(F)cc4cccnc34)cn2)CCN1`, the growth was 99.8% (inactive).

For `Cn1c(COC(=O)NCCN2CCOCC2)nc2c(N3CCOCC3)nc(-c3ccccc3)nc21`, the growth is -59.8% (active).
